SMN2 splice up: SMN2 splice variant enhancement. HEK293 SMN2-luciferase splicing reporter, luminescence, 30-36 h. Potency, µM (highest dose often 46.1 µM), without a hit: top-dose activity change, positive = activation, usual class: activators. hit rate 2.8% among 210,000; further: % of control where 0% means no effect; nearly all actives have a fitted effect of over 55% in size
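qHTS luciferase splicing reporter: luminescence rises when SMN2 exon 7 is included in transfected HEK293 cells. Compound exposure lasted 30-36 h at 37C, with 4.5 mM final sodium butyrate as control, followed by a ONE-Glo read.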
FLuc modulator: firefly luciferase modulation, counter-screen for miR-21 project. P08659. purified FLuc, Km substrates, luminescence inhibition. Potency, µM (highest dose often 57.5 µM), inactives show top-dose activity change, negative = inhibition, usual class: inhibitors. hit rate 6.9% among 360,000. AID 588342;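 further: plate controls were vehicle for no effect and reference inhibitor for full effect; nearly all actives have a fitted effect of over 55% in size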
Target sequence (P08659 whole entry, looked up): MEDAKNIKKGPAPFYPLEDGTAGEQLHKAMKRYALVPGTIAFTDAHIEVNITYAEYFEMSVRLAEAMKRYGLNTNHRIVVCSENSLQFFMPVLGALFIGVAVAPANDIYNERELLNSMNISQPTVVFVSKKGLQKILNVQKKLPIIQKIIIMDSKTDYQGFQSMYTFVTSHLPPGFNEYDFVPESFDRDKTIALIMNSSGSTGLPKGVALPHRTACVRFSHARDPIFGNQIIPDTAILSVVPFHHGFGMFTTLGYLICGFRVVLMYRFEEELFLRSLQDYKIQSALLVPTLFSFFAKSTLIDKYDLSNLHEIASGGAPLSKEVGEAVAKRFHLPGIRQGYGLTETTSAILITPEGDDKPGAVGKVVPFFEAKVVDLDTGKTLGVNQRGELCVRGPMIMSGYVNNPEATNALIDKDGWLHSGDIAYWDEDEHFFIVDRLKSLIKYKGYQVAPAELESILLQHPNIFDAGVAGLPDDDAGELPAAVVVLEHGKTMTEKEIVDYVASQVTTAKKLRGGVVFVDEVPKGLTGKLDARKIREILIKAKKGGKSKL
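Purified P. pyralis luciferase (10nM final) with 10uM D-luciferin and 10uM ATP (Km levels) in 50mM Tris acetate pH 7.5, 10mM Mg acetate, 0.01% Tween-20, 0.05% BSA; qHTS 6-point titration, ~60 µM downward; luminescence read.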
ELG1 repair inh: blocks ELG1-dependent DNA repair in HEK293T cells; HEK293T ELG1-luciferase reporter, luminescence, 16 h; DNA damage induced by 5-fluorouridine; Potency, µM (titrated, usually from 46.1 µM), inactives show top-dose activity change, negative = inhibition, hits mostly inhibitors; hit rate 2.3% among 330,000; AID 504467; further: on the % scale 0 is the no-effect control and ±100 the full control effect; nearly all actives have a fitted effect of over 55% in size
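Luminescence from the luciferase reporter, measured 30 min after ONE-Glo reagent at room temperature, was the read-out. Beforehand, 2,000 cells per well were exposed for 16 hr at 37 °C to 5-fluorouridine together with compound or vehicle.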
Rab9 prom act: Rab9 promoter activation | Huh7 Rab9 promoter-luciferase reporter, luminescence, 24 h | Potency, µM (highest dose often 9.22 µM), for inactives: at the highest dose activation, negative = inhibition, actives largely listed as activators | hit rate 2.8% among 320,000; further: % of control where 0% means no effect; nearly all actives have a fitted effect of over 60% in size
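Luminescence from Amplite-detected luciferase (10 minutes, ambient) reports Rab9 promoter activation. Before that, stable Rab9-luciferase Huh7 cells (1500/well, reduced-serum OP-MEM I plus 10% FBS) were exposed to compound for 24 hours at 37C.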
NPC1 promoter act: activates the NPC1 promoter; Huh7 NPC1 promoter luciferase reporter, 24 h; Potency, µM (highest dose often 9.22 µM), for inactives: at the top dose activation, actives largely listed as activators; hit rate 2.4% among 320,000; further: % of control where 0% means no effect; nearly all actives have a fitted effect of over 60% in size
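Luminescence read-out of NPC1 promoter-driven luciferase in stably transfected Huh7 cells; compounds delivered in DMSO and left 24 h at 37C, 5% CO2, qHTS titration format.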
ELG1 genotox: inducers of genotoxicity in HEK293T ELG1-luciferase cells; HEK293T ELG1-luciferase reporter, luminescence, 16 h; hit rate 1.3% among 330,000; AID 504466; Potency, µM (top dose mostly 46 µM), inactives show top-dose activity change, positive = activation, most hits filed as activators; further: % of control where 0% means no effect; nearly all actives have a fitted effect of over 60% in size
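Step 1: seed 2,000 HEK293T ELG1-luciferase cells per well. Step 2: add compound or DMSO, incubate 16 hr at 37 °C. Step 3: ONE-Glo, 30 min at room temperature, read luminescence.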
An asterisk follows results filed as active; ? = inconclusive; . = no result given; [ ] = remark or other dose. The list is not random: actives were taken first. Their share in the collection is about 9.3%. The call rests on the fitted dose curve; in most records, active means well fitted curve in the direction sought with a large enough effect; inconclusive means small, poorly fitted or top-dose-only effect, or another doubt; inactive means no such curve, though single readings can be large; an effect the other way counts as inactive or inconclusive. Potency means the concentration at half of the fitted maximal effect.

SMILES	SMN2 splice up	FLuc modulator	ELG1 repair inh	Rab9 prom act	NPC1 promoter act	ELG1 genotox
Cc1[nH]c2ccccc2c1/C=N/NC(=O)c1cc(-c2ccncc2)nc2ccccc12	.	?	?	-6.0%	-24.6%	-5.3%
CC(C)CNC(=O)c1cccc(NC(=O)COc2ccc([N+](=O)[O-])cc2)c1	.	?	20.6µM*	-23.5%	-4.8%	-12.7%
Fc1ccc(-n2ncc3c(Nc4ccc(Oc5ccc(Cl)cc5)cc4)ncnc32)cc1	.	0.6%	.	.	.	.
CSc1ccc(N=Nc2c(C)[nH]n(C)c2=O)cc1	.	19µM*	0.0%	17.7%	1.7%	?
O=c1oc2cc(O)ccc2c2oc3cc(O)ccc3c12	-23.5%	19µM*	?	1.0%	0.7%	6.9%
O=C(O)CSc1cc(NS(=O)(=O)c2cccc([N+](=O)[O-])c2)c2ccccc2c1O	.	?	23.1µM*	-29.1%	-30.0%	-15.2%
CCOc1cccc(C(=O)Nc2ccc(NC(=O)c3cc4ccccc4o3)c(OC)c2)c1	.	0.1%	0.6%	-7.1%	-6.6%	2.8%
Cc1cccc(/C=C/c2onc(C)c2S(=O)(=O)N2CCC(C(=O)N3CCCCCC3)CC2)c1	.	-1.3%	?	-1.6%	-7.2%	-2.8%[9.26 µM]
CCOc1ccc2cc(C#N)c(SCC(=O)N3CCC(C)CC3)nc2c1	3.6%	0.2%	?	-3.9%	-0.6%	0.6%
O=C(Nc1ccc2cn[nH]c2c1)c1ccccc1F	11.2µM*	9.53µM*	?	2µM*	2.24µM*	?
CCOC(=O)N/N=C\C=C\c1ccc2c(c1)OCO2	-7.7%[1.84 µM]	13.5µM*	?	3.16µM*	?	?
CCCn1cnc2cc(NCc3ccccc3O)ccc21	.	?	?	6.1%	11.4%	14.2%
O=C(CSc1nc(Nc2ccccc2)nc(N2CCOCC2)n1)Nc1cccc([N+](=O)[O-])c1	.	?	20.6µM*	-7.8%	0.2%	-14.4%
Cc1nnc(NC(=O)c2sc3ccccc3c2Cl)s1	12.6µM*	0.379µM*	?	1µM*	1.26µM*	?
CCc1ccc(N2CC(C(=O)Nc3ccc(C)c(S(=O)(=O)N4CCOCC4)c3)CC2=O)cc1 (configuration not stated)	.	-14.9%	20.6µM*	-18.8%	-2.9%	-9.2%
CS(=O)(=O)Nc1ccc(C2=NN(C(=O)c3ccco3)C(c3ccc(F)cc3)C2)cc1 (configuration not stated)	-56.5%	-2.7%	?	-2.6%	-3.0%	-4.1%
Fc1cccc(Cl)c1CSc1ncn[nH]1	8.3%	4.9%	19.6%	-2.3%	1.8%	0.1%
O=C(Nc1ccc(Br)cc1)c1ccc2ncsc2c1	.	5.36µM*	?	0.355µM*	0.398µM*	1.64µM*
Cc1sc2nc(CN(C(=O)NC3CCCCC3)C3CCCC3)[nH]c(=O)c2c1C	.	4.0%	20.6µM*	0.0%	-2.5%	-2.6%
CC/C(=N\NC(=O)c1csc(C)c1C)c1cccs1	14.1µM*	2.39µM*	?	1.12µM*	2µM*	?
Cc1cc(C(=O)CSc2nn3c(=O)c(C(C)(C)C)nnc3s2)c(C)n1C1CC1	-5.8%	-19.4%	-1.4%	0.4%	-2.7%	-4.4%
COc1ccc2cc(C#N)c(SCC(=O)N3CCCC3)nc2c1	19.3%	-4.8%	5.7%	0.4%	-0.8%	?
COc1ccc(Cn2c(-c3ccc(Br)cc3)c[n+]3ccccc23)cc1	11.2µM*	10.7µM*	?	8.8%	0.8%	17.2%
O=C(COC(=O)c1ccccc1Cl)Nc1cccnc1Cl	.	?	-24.6%	-0.3%	-0.1%	1.7%
CC(=O)Nc1ccc(NC(=O)C(C)OC(=O)COc2ccc(Nc3ccccc3)cc2)cc1 (configuration not stated)	.	?	6.2%	2.4%	-1.0%	0.2%
O=C(c1ccc(F)cc1)C1CCN(Cc2cn[nH]c2-c2ccc(F)cc2)CC1	.	-0.2%	?	-3.3%	-3.7%	-3.4%
C1CCC(NC(=NC2C3CC4CC(C3)CC2C4)N2CCOCC2)CC1 (configuration not stated)	-10.8%	.	.	.	.	.
CS(=O)(=O)CCC(C(=O)N1CCOCC1)N1C(=O)c2cc(Cl)c(Cl)cc2C1=O (configuration not stated)	-5.7%	0.0%	20.7%	-1.7%	-3.3%	-0.1%
CC1CCN(C(=O)c2ccccc2NC(=O)Nc2ccccc2)CC1	.	-1.2%	16.0%	3.0%	2.7%	10.9%

Screening results deposited in PubChem by National Center for Advancing Translational Sciences (NCATS).
